# Data taken from PubChem BioAssay (EPA / NIEHS).
# Calls of active or inactive are those of the source. How the source made its calls: active means hit-call score of the fitted dose curve at least 0.9, where 1 is the maximum; inactive means score below 0.9.
# Key:
# [1] = target: Paired box protein Pax-6 (Homo sapiens) (UniProt P26367); assay: ATG_Pax6_CIS: Attagene CIS-FACTORIAL HepG2 Assay for human Paired Box 6 (PAX6) (AID 2282956); conditions: HepG2 CIS-FACTORIAL PAX6 reporter transcription, RNA readout; actives raise or lower the signal
# Paired box protein Pax-6 (Homo sapiens), sequence (P26367 whole entry, looked up): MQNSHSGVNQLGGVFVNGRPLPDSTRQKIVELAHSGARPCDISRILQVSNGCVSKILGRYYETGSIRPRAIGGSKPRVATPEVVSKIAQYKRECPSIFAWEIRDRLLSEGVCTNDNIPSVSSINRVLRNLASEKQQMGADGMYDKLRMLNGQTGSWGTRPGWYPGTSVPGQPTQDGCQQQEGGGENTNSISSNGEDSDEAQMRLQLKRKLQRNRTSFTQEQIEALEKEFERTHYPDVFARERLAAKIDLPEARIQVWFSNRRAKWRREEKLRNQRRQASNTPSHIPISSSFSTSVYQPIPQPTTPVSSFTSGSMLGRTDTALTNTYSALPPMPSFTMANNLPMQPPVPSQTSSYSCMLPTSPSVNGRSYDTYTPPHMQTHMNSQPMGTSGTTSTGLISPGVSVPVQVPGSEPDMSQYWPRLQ
# Procedure, shortened: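 Readout: reporter transcript fluorescence after RT-PCR and capillary electrophoresis. Cells: HepG2, transiently transfected with cis-regulated MRTUs. Exposure 24 h. Gain or loss of signal fitted bidirectionally relative to DMSO.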
# [2] = ATG_PPRE_CIS: Attagene CIS-FACTORIAL HepG2 Assay for human Peroxisome Proliferator-activated Response Element (PPRE) (AID 2282958); conditions: HepG2 PPRE cis-element reporter, Attagene transcription factor profiling; actives raise or lower the signal
# Procedure, shortened: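 Endogenous PPRE-driven transcription is measured in HepG2 cells carrying transfected multi-reporter constructs. Reporter transcripts are quantified by RT-PCR, HpaI digestion and capillary electrophoresis 24 h after dosing. DMSO baseline, bidirectional fit.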
# [3] = ATG_RORE_CIS: Attagene CIS-FACTORIAL HepG2 Assay for human RAR-related Orphan Receptor Element (RORE) (AID 2282959); conditions: HepG2 Attagene cis-factorial RORE reporter, mRNA; actives raise or lower the signal
# Procedure, shortened: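 RORE reporter transcripts reflecting endogenous factor activity were read after 24 h compound exposure of transfected HepG2 cells, using reverse transcription, PCR, fluorescent labelling and capillary electrophoresis sizing. Gain or loss fitted against DMSO.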
# [4] = ATG_Sox_CIS: Attagene CIS-FACTORIAL HepG2 Assay for human SRY-box transcription factor (SOX) (AID 2282960); conditions: HepG2 Attagene cis-factorial SOX reporter, mRNA; actives raise or lower the signal
# Procedure, shortened: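 Reporter transcripts, measured by RT-PCR and capillary electrophoresis of labelled fragments, report endogenous SOX transcription factor activity. Transiently transfected human HepG2 cells receive chemical for 24 h; changes in either direction are fitted relative to DMSO.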
# [5] = target: Transcription factor Sp1 (Homo sapiens) (UniProt P08047); assay: ATG_Sp1_CIS: Attagene CIS-FACTORIAL HepG2 Assay for human Specificity Protein 1 (Sp1) (AID 2282961); conditions: HepG2 Sp1 cis-reporter transcription, actives raise or lower the signal
# Transcription factor Sp1 (Homo sapiens), sequence (P08047 whole entry, looked up): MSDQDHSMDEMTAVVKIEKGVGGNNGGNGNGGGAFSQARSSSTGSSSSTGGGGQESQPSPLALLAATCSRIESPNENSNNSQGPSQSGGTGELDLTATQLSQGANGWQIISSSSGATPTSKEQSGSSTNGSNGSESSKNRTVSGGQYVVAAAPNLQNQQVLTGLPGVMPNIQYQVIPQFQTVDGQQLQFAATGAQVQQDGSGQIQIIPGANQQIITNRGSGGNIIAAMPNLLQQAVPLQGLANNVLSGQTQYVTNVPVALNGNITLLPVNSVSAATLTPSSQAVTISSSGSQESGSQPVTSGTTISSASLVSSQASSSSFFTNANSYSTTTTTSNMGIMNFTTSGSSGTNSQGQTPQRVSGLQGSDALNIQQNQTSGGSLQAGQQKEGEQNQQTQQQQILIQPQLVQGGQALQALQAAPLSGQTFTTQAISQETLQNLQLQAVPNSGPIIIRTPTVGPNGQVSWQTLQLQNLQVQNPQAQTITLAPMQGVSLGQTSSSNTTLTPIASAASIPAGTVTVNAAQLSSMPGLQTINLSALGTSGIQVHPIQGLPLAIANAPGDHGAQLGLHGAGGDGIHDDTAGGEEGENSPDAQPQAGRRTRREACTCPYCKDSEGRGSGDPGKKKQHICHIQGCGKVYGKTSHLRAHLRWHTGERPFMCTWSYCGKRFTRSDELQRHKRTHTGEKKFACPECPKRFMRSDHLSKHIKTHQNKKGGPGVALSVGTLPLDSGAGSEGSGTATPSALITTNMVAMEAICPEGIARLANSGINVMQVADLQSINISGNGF
# Procedure, shortened: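 Read-out is reporter transcript level, measured by RT-PCR and fluorescent capillary electrophoresis after 24 h chemical treatment. System: transiently transfected HepG2 cells reporting endogenous transcription factor activity; gain or loss fitted against DMSO baseline.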
# [6] = ATG_SREBP_CIS: Attagene CIS-FACTORIAL HepG2 Assay for human Sterol Regulatory Element Binding (SREBP) (AID 2282962); conditions: HepG2 Attagene cis-factorial SREBP reporter, mRNA; actives raise or lower the signal
# Procedure, shortened: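 Readout: fluorescent reporter-transcript peaks resolved by capillary electrophoresis after RT-PCR. Cells were human HepG2 carrying transfected cis-promoter reporter constructs, dosed for 24 h. Gain or loss of signal was fitted against DMSO controls.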
# [7] = target: Signal transducer and activator of transcription 3 (Homo sapiens) (UniProt P40763); assay: ATG_STAT3_CIS: Attagene CIS-FACTORIAL HepG2 Assay for human Signal Transducer and Activator of Transcription 3 (STAT3) (AID 2282963); conditions: HepG2, Attagene cis-factorial STAT3 reporter transcription; actives raise or lower the signal
# Signal transducer and activator of transcription 3 (Homo sapiens), sequence (P40763 whole entry, looked up): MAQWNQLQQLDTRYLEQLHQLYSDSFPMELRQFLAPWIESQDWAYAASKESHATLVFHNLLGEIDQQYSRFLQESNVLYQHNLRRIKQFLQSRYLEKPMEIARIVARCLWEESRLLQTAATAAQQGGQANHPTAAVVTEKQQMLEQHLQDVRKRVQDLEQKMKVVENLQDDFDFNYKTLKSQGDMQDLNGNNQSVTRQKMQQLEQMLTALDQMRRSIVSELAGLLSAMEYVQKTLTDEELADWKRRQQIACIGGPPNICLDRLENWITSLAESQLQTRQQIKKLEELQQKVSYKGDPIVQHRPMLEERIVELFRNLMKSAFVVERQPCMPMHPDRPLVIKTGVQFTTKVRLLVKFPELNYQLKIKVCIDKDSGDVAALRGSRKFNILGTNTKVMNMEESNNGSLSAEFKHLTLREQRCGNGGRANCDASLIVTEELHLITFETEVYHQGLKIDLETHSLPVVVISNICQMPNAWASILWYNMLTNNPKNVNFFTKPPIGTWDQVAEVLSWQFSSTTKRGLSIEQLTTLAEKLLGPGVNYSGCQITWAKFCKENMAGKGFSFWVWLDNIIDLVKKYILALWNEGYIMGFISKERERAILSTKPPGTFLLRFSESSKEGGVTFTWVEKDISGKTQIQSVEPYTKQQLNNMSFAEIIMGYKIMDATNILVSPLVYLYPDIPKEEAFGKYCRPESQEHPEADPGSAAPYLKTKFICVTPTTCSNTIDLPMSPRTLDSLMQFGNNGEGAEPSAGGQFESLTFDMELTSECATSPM
# Procedure, shortened: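 HepG2, MRTU-transfected, 24 h dosing. RNA → RT → PCR → FAM label → HpaI → CE. Bidirectional fit vs DMSO.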
# [8] = ATG_TCF_b_cat_CIS: Attagene CIS-FACTORIAL HepG2 Assay for human T-Cell-Factor with beta-catenin (TCF/b-cat) (AID 2282965); conditions: HepG2 TCF/beta-catenin cis-reporter transcription, actives raise or lower the signal
# Procedure, shortened: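 In this cis-format system, transfected HepG2 cells report endogenous transcription factor activity. Readout after 24 h exposure is reporter transcript abundance from RT-PCR and capillary electrophoresis, analysed for gain or loss of signal versus DMSO.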
# [9] = ATG_TA_CIS: Attagene CIS-FACTORIAL HepG2 Assay for human TA Basal Promoter (AID 2282964); conditions: HepG2 Attagene CIS-factorial TA basal promoter reporter; actives raise or lower the signal
# Procedure, shortened: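 HepG2 cells transiently transfected with multiplexed cis-promoter reporter units, dosed 24 h. Reporter mRNA measured by RT-PCR, 6-FAM labelling, HpaI digestion and capillary electrophoresis; bidirectional fit versus DMSO baseline, serving as background control.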
# [10] = ATG_PXRE_CIS: Attagene CIS-FACTORIAL HepG2 Assay for human Pregnane X Receptor Element (PXRE) (AID 2282957); conditions: HepG2 Attagene CIS-FACTORIAL PXRE reporter, mRNA; actives raise or lower the signal
# Procedure, shortened: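 Reporter transcripts under endogenous PXR-responsive cis-regulation quantified from total RNA of transfected HepG2 cells 24 h post-dosing, via RT-PCR with fluorescent primer extension and capillary electrophoresis. Gain or loss of signal fitted against DMSO baseline.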
SMILES,AC50 [1],outcome [2],outcome [3],outcome [4],AC50 [5],AC50 [6],outcome [7],outcome [8],outcome [1],outcome [5],outcome [6],outcome [9],AC50 [10],outcome [10]
Cc1cccc(Nc2ccccc2)c1,120 µM (active),inactive,inactive,inactive,127 µM (active),100 µM (active),inactive,inactive,,,,,,
CC(C)NCC(O)COc1ccc(CC(N)=O)cc1 (centres undefined),,,inactive,inactive,,,inactive,inactive,inactive,inactive,inactive,,,
CC(C)=CCCC(C)CC(=O)O (centres undefined),,inactive,inactive,inactive,,,inactive,inactive,inactive,inactive,inactive,inactive,,
Nc1c(Cl)cc(Cl)cc1[N+](=O)[O-],,,,inactive,,,inactive,inactive,,inactive,inactive,inactive,27.7 µM (active),
CCCCC(CC)(CO)CO,,inactive,inactive,inactive,,,inactive,inactive,,inactive,inactive,inactive,,
CC(C)(CO)[C@@H](O)C(=O)NCCC(=O)O,,inactive,,inactive,,,inactive,inactive,,inactive,inactive,inactive,53.4 µM (active),
CC1(C)O[C@@H]2C[C@H]3[C@@H]4CCC5=CC(=O)C=C[C@]5(C)[C@@]4(F)[C@@H](O)C[C@]3(C)[C@]2(C(=O)CO)O1,,inactive,inactive,inactive,,,inactive,inactive,,inactive,inactive,inactive,13.8 µM (active),
Nc1ccccc1[N+](=O)[O-],,inactive,inactive,inactive,,,inactive,inactive,,inactive,inactive,inactive,,inactive
COC(=O)c1ccc([N+](=O)[O-])cc1,,inactive,,inactive,,,inactive,inactive,,inactive,inactive,inactive,,inactive
c1ccc(Oc2ccccc2)cc1,,,inactive,inactive,,,inactive,inactive,,inactive,inactive,inactive,25.1 µM (active),
CC(C)CCCCCCc1ccc(OCCOCCO)cc1,,,,inactive,,,inactive,inactive,,inactive,inactive,inactive,,inactive
CCc1ncc(C)[nH]1,,inactive,inactive,,,,inactive,,,inactive,inactive,inactive,,inactive
O=[N+]([O-])c1cccc(Cl)c1,,inactive,inactive,inactive,,,inactive,inactive,,inactive,inactive,inactive,,inactive
